From the supplement of paper PMC9334596
“And” between values parts separate entries of the source, which are not always exact repeats. Equal entries are not always repeated. Whole data set: some 5,300 compounds, median “PER2::LUC luminescence relative to vehicle control” near 0.96, cut for the highest 2% near 1.3. Shown is part of a subset that was picked to be rich in the highest values.

Test system: mPer2Luc MEF
Experiment: PER2::LUC luminescence relative to vehicle control (fold of vehicle); higher = higher PER2::LUC reporter signal
Conditions: 10 µM
Method in brief: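 Compounds from commercial libraries were added at 10 μM to 384-well plates seeded 48 h earlier with ~3000 mPer2Luc mouse embryonic fibroblasts per well. The cells were kept in DMEM with 10% FBS at 37 °C and 5% CO2. Luminescence was read with ONE-Glo 24 h and 30 h after treatment, then an alamarBlue viability assay was run. Values are PER2::LUC luminescence relative to vehicle control, as fold change.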

SMILES	PER2::LUC luminescence (time after treatment 24 h)	PER2::LUC luminescence (time after treatment 30 h)
Cc1cc(Nc2ccc(NC(=O)c3ccc(Nc4ccnc5ccccc45)cc3)cc2)nc(N)n1	0.945	1
NC[C@H]1CC[C@H](C(=O)Oc2ccc(CCC(=O)O)cc2)CC1	0.828	0.901
O=Nc1c(-c2c(O)[nH]c3cc(Br)ccc23)[nH]c2ccccc12	0.663	0.788
CCOC(=O)CCCCCCCCCCCN(C)C(=O)CO[C@H](C)[C@@H](C)OCC(=O)N(C)CCCCCCCCCCCC(=O)OCC	1.2	1.08
CC1=C(/C=C/C(C)=C/C=C/C(C)=C/C(=O)Nc2ccc(O)cc2)C(C)(C)CCC1	0.452 and 1.09	0.603 and 1.06
CC(C)CCCC(C)C1CCC2C3CCC4CC(O)CCC4(C)C3CCC12C (stereo unspecified)	0.978	0.951
COc1ccc(C(C)=O)c(O)c1	0.967	0.936
C[C@@H]1O[C@@H](OC[C@H]2O[C@@H](Oc3cc(O)c4c(c3)O[C@H](c3ccc(O)cc3)CC4=O)[C@H](O)[C@@H](O)[C@@H]2O)[C@H](O)[C@H](O)[C@H]1O	0.957	0.972
CCCC(=O)NCCc1c(I)[nH]c2ccc(OC)cc12	0.668	0.814
CCOC(=O)c1ccc(N(C)c2csc(-c3ccccc3)n2)cc1	1.19	1.58
O=c1cc(-c2ccccc2)oc2ccc(O)cc12	1.47	1.89
COc1cc2ncnc(Nc3cccc(Cl)c3)c2cc1OC	0.991 and 0.715	0.978 and 0.705
O=c1cc(-c2ccc(O)c(O[C@@H]3O[C@H](CO)[C@@H](O)[C@H](O)[C@H]3O)c2)oc2cc(O[C@@H]3O[C@H](CO)[C@@H](O)[C@H](O)[C@H]3O)cc(O)c12	1.07	1.04
O=C1NC(=O)/C(=C\c2ccc3nccnc3c2)S1	1.2	1.23
COc1ccc2cc1Oc1ccc(cc1)C[C@@H]1c3cc(c(OC)cc3CCN1C)Oc1c(OC)c(OC)cc3c1[C@H](C2)N(C)CC3	0.674	0.713
NC(N)=NCCC[C@H](NC(=O)[C@@H](N)Cc1ccc(O)cc1)C(=O)O	1.04	0.909
OC[C@H]1O[C@@H](n2cnc3c(NC4CCCC4)ncnc32)[C@H](O)[C@@H]1O	0.965	0.991
COc1cc([C@@H]2CC(=O)c3c(O)cc(O)cc3O2)ccc1O	0.985	0.942
C[C@]12CC[C@@H]3c4ccc(O)cc4CC[C@H]3[C@@H]1C[C@H](O)[C@@H]2O	1.07	0.987
C[C@@H]1O[C@@H](OC[C@H]2O[C@@H](Oc3cc(O)c4c(=O)cc(-c5ccc(O)cc5)oc4c3)[C@H](O)[C@@H](O)[C@@H]2O)[C@H](O)[C@H](O)[C@H]1O	0.948	0.927
O=C(/C=C/c1ccccc1)c1ccc(O)cc1O	1.21	1.43
O=c1ccc2cccc(O)c2[nH]1	1.06	0.957

SMILES	PER2::LUC luminescence (time after treatment 24 h)	PER2::LUC luminescence (time after treatment 30 h)
CN1C(=O)N[C@H](Cc2c[nH]c3c(Cl)cccc23)C1=O	0.87	0.819
OC[C@H]1O[C@@H](O[C@@H]2[C@@H](CO)OC(O)(CO)[C@H]2O)[C@H](O)[C@@H](O)[C@H]1O (mixture of isomers)	1.12	1.37
C[C@@](N)(C(=O)O)c1ccc(C(=O)O)cc1	1.01	0.938
CCOC(=O)c1ccc(O)cc1	1.06 and 0.859	1.02 and 0.79
NC(=O)c1cccc2ncc(-c3ccc(Cl)cc3)nc12	1.12	1.16
COc1cc(-c2oc3cc(O)ccc3c(=O)c2O)ccc1O	1.13	1.2
O=c1c2ccccc2nc2n1CCc1c-2[nH]c2ccccc12	1.36	1.51
CCCCN1CCCC1CNC(=O)c1cc(C#N)c2ccccc2c1OC (stereo unspecified)	1	1.58
CC(=O)N[C@H]1[C@H]([C@H](O)[C@H](O)CO)O[C@@](Oc2c[nH]c3ccc(Br)c(Cl)c23)(C(=O)O)C[C@@H]1O	1	0.967
COc1ccc([C@@H]2CC(=O)c3c(O)cc(OC4O[C@H](CO[C@H]5O[C@@H](C)[C@@H](O)[C@@H](O)[C@H]5O)[C@H](O)[C@H](O)[C@H]4O)cc3O2)cc1O (stereo partly specified)	1.02	1.03
Cn1nnnc1SCC1=C(C(=O)O)N2C(=O)[C@@H](NC(=O)C(OC=O)c3ccccc3)[C@H]2SC1 (stereo partly specified)	0.605	0.705
O=C(/C=C/c1ccccc1)c1ccc(O[C@@H]2O[C@H](CO)[C@@H](O)[C@H](O)[C@H]2O)cc1O	1.21	1.27
OC[C@H]1O[C@@H](O[C@H]2[C@H](O)[C@@H](O)[C@@H](O)O[C@@H]2CO)[C@H](O)[C@@H](O)[C@@H]1O	0.982	0.927
CCC[C@@H]1C[C@@H](C(=O)N[C@@H]([C@H]2O[C@H](SC)[C@H](O)[C@@H](O)[C@H]2O)[C@@H](C)O)N(C)C1	0.932 and 0.965	0.909 and 0.803
N[C@@]1(C(=O)O)CN[C@@H](C(=O)O)C1	0.997	0.949
COc1ccccc1-c1coc2cc(O)ccc2c1=O	1.14	1.04
Cn1cc(-c2ccc3nnc(Sc4ccc5nn(C)cc5c4)n3n2)cn1	0.782	0.785
CCOc1ccc(C(=O)c2ccc(O)c(O)c2O)cc1	0.963	1.08
O=C1Cc2c([nH]c3ccc(Br)cc23)-c2ccccc2N1	1.15	1.88
CC1=C(/C=C/C(C)=C/C=C/C(C)=C/CO)C(C)(C)CCC1	1.35 and 1.26 and 1.07	1.26 and 1.06 and 1.11
C=CC(C1=CC(=O)C(OC)=CC1=O)c1ccc(O)cc1 (stereo unspecified)	0.816	0.863
COC(=O)C1=C(C)NC(C)=C(C(=O)OCCN(C)Cc2ccccc2)C1c1cccc([N+](=O)[O-])c1 (stereo unspecified)	1.07	0.867

SMILES	PER2::LUC luminescence (time after treatment 24 h)	PER2::LUC luminescence (time after treatment 30 h)
Nc1ncnc2c1ncn2[C@@H]1O[C@H](COP(=O)(O)O)[C@@H](O)[C@H]1O	1.22 and 1.13	1.14 and 1.05
CC(C(=O)O)c1ccc2c(c1)CC(=O)c1ccccc1S2 (stereo unspecified)	1.05	1.08
CC1=C(/C=C/C(C)=C/C=C/C(C)=C/C=C/C=C(C)/C=C/C=C(C)/C=C/C2=C(C)C(=O)CCC2(C)C)C(C)(C)CCC1=O	0.908	0.963
CCCCOc1ccc(C(=O)CCN2CCCCC2)cc1	0.957	1.41
COc1cc(OC)cc(C(=O)Nc2ccc(Cl)c(-c3nc4ccc(N(C)C)cc4[nH]3)c2)c1	0.977	1.35
CC(N)(C(=O)O)c1ccc(C(=O)O)cc1 (racemic)	0.971	0.694
CCc1c(C(=O)NNC(=O)[C@@H](O)c2cc(F)cc(F)c2)ccc(O)c1C	1.02	1.09
NC(=NC12CC3CC(CC(C3)C1)C2)Nc1ccc(I)cc1	1.06	0.918
Cc1cnc(-c2cnc(NCCNc3ccc(C#N)cn3)nc2-c2ccc(Cl)cc2Cl)[nH]1	1.56	1.06
O=C(O)c1cc(=O)c2c(Cl)cc(Cl)cc2[nH]1	1.04	1
c1cc(NC2CCNCC2)nc(-c2cnc3ccccn23)c1	0.506	0.487
O=C(CCc1ccccc1)N1CCC(O)(Cn2cnc3cc(Cl)ccc3c2=O)CC1	0.949	0.916
COc1ccc(-c2cc(=O)c3c(O)c(OC)c(OC)c(OC)c3o2)cc1	1.03	1.16
COc1ccc(-c2cc(=O)c3c(OC)c(OC)c(OC)c(OC)c3o2)cc1	0.944	1.03
c1ccc(-c2ccc(C(c3ccccc3)n3ccnc3)cc2)cc1 (stereo unspecified)	1.45	1.32
CCCNC[C@]1(O)[C@H](C)O[C@@H](O[C@H]2[C@H](C)[C@@H](O[C@@H]3O[C@H](C)C[C@H](N(C)C)[C@H]3O)[C@](C)(O)C[C@@H](C)CN[C@H](C)[C@@H](O)[C@](C)(O)[C@@H](CC)OC(=O)[C@@H]2C)C[C@@]1(C)OC	1.05	0.881
CSc1ccccc1NC(C)=O	0.972	0.93
N#Cc1ccc(C(c2ccc(C#N)cc2)n2cncn2)cc1	0.794	1.11
CNc1ccccc1C(=O)N1CCc2c([nH]c3ccccc23)C1=O	1.56	1.79
COc1ccc2nc(/C=C/c3cccc([N+](=O)[O-])c3)n(-c3ccc(C(=O)O)cc3)c(=O)c2c1	1.05	1.01
O=c1ccn([C@@H]2O[C@H](CO)[C@@H](O)[C@H]2O)c(=O)[nH]1	0.979	1.03
N#CC[C@H](C1CCCC1)n1cc(-c2ncnc3[nH]ccc23)cn1	0.99	1.13

SMILES	PER2::LUC luminescence (time after treatment 24 h)	PER2::LUC luminescence (time after treatment 30 h)
O=C(Nc1nc2ccccc2n1CCN1CCOCC1)c1cccc([N+](=O)[O-])c1	1.36	1.18
CN(CCCNC(=O)c1ccc2nc3c(c(Cl)c2c1)CCCC3)Cc1ccccc1	0.848	0.958
C/C1=C/CCC(C)(O)/C=C\C(C(C)C)C(OC(=O)c2ccc(O)cc2)C1 (stereo unspecified)	1.06	1.07
O=C(CS(=O)(=O)Cc1ccccc1)N1CCOCC1	0.841	0.781
C/C1=C\CC(C)(C)/C=C/C(=O)/C(C)=C/CC1	1.08	1.06
NC(=O)c1cccc(-c2cccc(OC(=O)NC3CCCCC3)c2)c1	1.27	1.36
O=Nc1c(-c2c(O)[nH]c3ccccc23)[nH]c2ccccc12	1.72	2.02
O=C(/C=C/c1ccccc1)c1ccc(O)cc1	1.33	1.48
CC(C)Oc1ccc2c(=O)c(-c3ccccc3)coc2c1	1.9	1.92
O=C1c2ccccc2C(=O)C1c1ccccc1	1.05 and 0.913	1 and 0.991
CC[C@H](CC[C@@H](C)[C@H]1CC[C@H]2[C@@H]3CC=C4C[C@@H](OC(C)=O)CC[C@]4(C)[C@H]3CC[C@]12C)C(C)C	1.04	1.02
CCc1c(C(=O)NNC(=O)[C@H](O)c2cc(F)cc(F)c2)ccc(O)c1C	1	0.957
Ic1cccc(/C=N/Nc2nc(N3CCOCC3)nc(N(c3ccccc3)c3ccccc3)n2)c1	1.3	1.15
COc1cc(O)c2c(=O)c(O)c(-c3ccccc3)oc2c1	0.99	1.06
CCCN(CCC)S(=O)(=O)c1ccc(C(=O)O)cc1	0.832	0.861
CC1=C(/C=C/C(C)=C/C=C/C(C)=C\C(=O)O)C(C)(C)CCC1	1.75 and 1.62 and 1.8	1.89 and 1.79 and 1.52
COc1ccc(CC(=O)c2ccc(O)cc2O)cc1	1.63	1.51
CCS(=O)(=O)N1CC(CC#N)(n2cc(-c3ncnc4[nH]ccc34)cn2)C1	1.09 and 0.875	1.24 and 1.03
CC(=O)O[C@H]1CC[C@]2(C)C3CC[C@@]4(C)[C@H](C5CC(C6OC6(C)C)OC5O)CC[C@]4(C)C3=CC[C@H]2C1(C)C (stereo partly specified)	1.14	1.08
CCN1CCN(Cc2ccc(NC(=O)c3ccc(C)c(/C=C/c4cnc5[nH]ccc5c4OC)c3)cc2C(F)(F)F)CC1	0.349	0.394
COC(=O)CNC(=O)C(=O)OC	0.922	0.99
CN(C)c1ccc2c(c1)OC(N)=C(C#N)C2c1cccc(C(F)(F)F)c1 (stereo unspecified)	1.04	1
